Parameters in all cases: scale not given: direction of the effect not stated beside the values
In assay [1] the target is Protein translocase subunit SecA (Escherichia coli (strain K12)) (UniProt P10408). Nature of the assay: Assay to Identify E. coli SecA ATPase Inhibitors. It counts as functional. Particulars: 30 µM.
The target in assay [2] is T1, Ubiquitin-activating enzyme e1, putative (Leishmania donovani (strain BPK282A1)) (UniProt E9BSI1).
T1 sequence (whole entry): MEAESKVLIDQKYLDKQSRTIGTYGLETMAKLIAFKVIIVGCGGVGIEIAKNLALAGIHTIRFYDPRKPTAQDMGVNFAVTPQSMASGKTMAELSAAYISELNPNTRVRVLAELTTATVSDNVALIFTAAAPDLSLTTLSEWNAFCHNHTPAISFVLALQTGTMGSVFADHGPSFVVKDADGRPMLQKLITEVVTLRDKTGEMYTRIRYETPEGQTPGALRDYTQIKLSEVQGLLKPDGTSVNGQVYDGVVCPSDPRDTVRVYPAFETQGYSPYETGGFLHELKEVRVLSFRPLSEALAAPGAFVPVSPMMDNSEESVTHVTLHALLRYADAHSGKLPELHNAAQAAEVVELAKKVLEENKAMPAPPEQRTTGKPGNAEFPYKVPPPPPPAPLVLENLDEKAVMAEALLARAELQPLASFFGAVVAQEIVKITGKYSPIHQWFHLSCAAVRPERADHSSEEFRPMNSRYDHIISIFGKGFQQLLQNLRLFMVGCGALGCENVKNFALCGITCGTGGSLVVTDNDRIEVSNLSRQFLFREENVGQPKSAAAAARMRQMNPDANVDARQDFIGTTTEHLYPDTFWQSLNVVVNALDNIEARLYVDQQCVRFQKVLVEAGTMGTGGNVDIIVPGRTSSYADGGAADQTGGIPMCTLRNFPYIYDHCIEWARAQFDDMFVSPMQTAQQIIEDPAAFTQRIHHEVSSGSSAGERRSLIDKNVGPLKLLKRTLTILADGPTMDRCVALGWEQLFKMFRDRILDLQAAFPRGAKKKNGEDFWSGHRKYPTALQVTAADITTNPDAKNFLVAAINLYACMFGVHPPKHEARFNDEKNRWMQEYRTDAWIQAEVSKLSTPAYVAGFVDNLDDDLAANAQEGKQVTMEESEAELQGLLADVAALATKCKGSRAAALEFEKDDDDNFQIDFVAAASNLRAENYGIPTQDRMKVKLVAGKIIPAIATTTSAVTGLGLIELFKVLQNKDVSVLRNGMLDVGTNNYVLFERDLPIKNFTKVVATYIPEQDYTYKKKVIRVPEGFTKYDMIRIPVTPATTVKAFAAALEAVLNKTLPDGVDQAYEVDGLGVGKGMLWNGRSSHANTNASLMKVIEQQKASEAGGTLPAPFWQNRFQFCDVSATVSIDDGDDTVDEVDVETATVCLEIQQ
Put plainly: Leishmania donovani Ubiquitin Activating Enzyme (LdE1). It counts as functional. The following applies: 30 µM.

Assay [3] addresses AMP-activated protein kinase, AMPK (Homo sapiens) (UniProt P54646+O43741+P54619+Q9UGJ0+Q9Y478+Q13131+Q9UGI9). Put plainly: AMP-dependent Kinase enzyme assay. An in vitro enzyme assay that detects ADP turnover that is directly proportional to AMPK activity. This uses naive AMPK that is activated during the assay with MK-8722. The assay is classed as functional. The following applies: 30 µM.

Assay [4] addresses Sialic acid-binding Ig-like lectin 9 (Homo sapiens) (UniProt Q9Y336). Nature of the assay: Hs-Siglec9 ALPHAscreen SOP 20170721. Particulars: 10 µM.
In assay [5] the test system is Trypanosoma cruzi. Put plainly: Trypanosoma cruzi phosphomannomutase and mannose-1-phosphate guanylyltransferase assay. Particulars: 10 µM. It counts as functional.
Assay [6] has as its target T2, Arginase-2, mitochondrial (Homo sapiens) (UniProt P78540).
T2 sequence (whole entry): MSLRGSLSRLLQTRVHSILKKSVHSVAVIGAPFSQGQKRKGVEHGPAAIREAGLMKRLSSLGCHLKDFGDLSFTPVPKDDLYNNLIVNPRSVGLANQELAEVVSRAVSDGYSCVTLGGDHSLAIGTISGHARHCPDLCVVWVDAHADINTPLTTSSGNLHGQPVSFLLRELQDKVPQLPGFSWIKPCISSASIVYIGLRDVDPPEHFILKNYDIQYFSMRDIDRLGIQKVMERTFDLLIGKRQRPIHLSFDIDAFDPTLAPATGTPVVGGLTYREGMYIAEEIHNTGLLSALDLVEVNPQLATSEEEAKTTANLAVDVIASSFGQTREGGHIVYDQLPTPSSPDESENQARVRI
Nature of the assay: in vitro enzyme assay to detect the production of urea directly proportional to the activity of Arginase II. Further: in the data most compounds retested in dose-response had high values. It counts as functional. The following applies: 33.3 µM.

Assay [7] addresses T3, Proteasome subunit beta (Trypanosoma cruzi) (UniProt O96673).
T3 sequence (whole entry): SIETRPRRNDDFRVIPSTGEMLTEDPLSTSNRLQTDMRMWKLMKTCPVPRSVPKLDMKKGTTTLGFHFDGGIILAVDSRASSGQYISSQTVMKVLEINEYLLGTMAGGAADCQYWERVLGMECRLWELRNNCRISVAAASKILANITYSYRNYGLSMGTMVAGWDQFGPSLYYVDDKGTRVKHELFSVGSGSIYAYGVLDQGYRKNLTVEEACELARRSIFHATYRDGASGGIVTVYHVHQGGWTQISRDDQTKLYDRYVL
Put plainly: Trypanosoma cruzi proteasome chymotrypsin-like activity (TcProtChymo) assay. Further: in the data most compounds retested in dose-response had high values. The assay is classed as functional. The following applies: 9.37 µM.

Assay [8] is filed under the species Homo sapiens. Put plainly: To identify inhibition of the IFN signalling (Jak-Stat) pathway via expression of an eGFP reporter gene under the control of an IFN-stimulated response element (ISRE) containing MxA promoter. The assay is classed as functional. Particulars: 30 µM.
Assay [9] concerns the target T4, Tyrosyl-tRNA synthetase, putative (Trypanosoma cruzi (strain CL Brener)) (UniProt Q4DSP6).
T4 sequence (whole entry): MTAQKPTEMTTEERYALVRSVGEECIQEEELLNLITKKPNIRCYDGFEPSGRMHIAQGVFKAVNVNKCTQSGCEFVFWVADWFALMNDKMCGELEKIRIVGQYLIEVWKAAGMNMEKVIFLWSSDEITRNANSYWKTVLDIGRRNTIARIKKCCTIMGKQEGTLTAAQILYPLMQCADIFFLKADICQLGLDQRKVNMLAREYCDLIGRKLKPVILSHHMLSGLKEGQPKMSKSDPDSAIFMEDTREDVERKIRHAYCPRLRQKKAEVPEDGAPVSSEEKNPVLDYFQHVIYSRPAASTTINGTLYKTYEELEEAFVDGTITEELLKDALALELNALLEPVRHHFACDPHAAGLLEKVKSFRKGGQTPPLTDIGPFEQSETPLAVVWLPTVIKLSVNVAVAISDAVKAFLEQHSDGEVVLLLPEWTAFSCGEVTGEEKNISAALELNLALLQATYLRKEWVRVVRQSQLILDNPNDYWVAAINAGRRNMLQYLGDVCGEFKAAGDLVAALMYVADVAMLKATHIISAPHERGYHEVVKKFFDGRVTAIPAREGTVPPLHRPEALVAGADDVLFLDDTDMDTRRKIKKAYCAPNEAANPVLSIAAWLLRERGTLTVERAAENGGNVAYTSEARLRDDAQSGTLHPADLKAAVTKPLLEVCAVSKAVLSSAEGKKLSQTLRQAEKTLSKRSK
Nature of the assay: Trypanosoma cruzi tyrosyl tRNA synthetase (TcYRS) _High Tyrosine SOP. Further: in the data most compounds retested in dose-response had high values. It counts as functional. The following applies: 30 µM.

For assay [10], the target named is T4, Tyrosyl-tRNA synthetase, putative (Trypanosoma cruzi (strain CL Brener)). Nature of the assay: Trypanosoma cruzi tyrosyl tRNA synthetase (TcYRS) SOP. The following applies: 30 µM. It counts as functional.
Assay [11] has as its target Chromo domain-containing protein 1 (Saccharomyces cerevisiae (strain ATCC 204508 / S288c) (Baker's yeast)) (UniProt P32657). Nature of the assay: ScCHD-1 Enzyme Inhibition Assay. Further: in the data most compounds retested in dose-response had high values. It counts as functional. Particulars: 30 µM.

For some of these results: Entries with a potency or affinity are not part of this list.

Chain of Protein translocase subunit SecA (Escherichia coli (strain K12)) (P10408 whole entry): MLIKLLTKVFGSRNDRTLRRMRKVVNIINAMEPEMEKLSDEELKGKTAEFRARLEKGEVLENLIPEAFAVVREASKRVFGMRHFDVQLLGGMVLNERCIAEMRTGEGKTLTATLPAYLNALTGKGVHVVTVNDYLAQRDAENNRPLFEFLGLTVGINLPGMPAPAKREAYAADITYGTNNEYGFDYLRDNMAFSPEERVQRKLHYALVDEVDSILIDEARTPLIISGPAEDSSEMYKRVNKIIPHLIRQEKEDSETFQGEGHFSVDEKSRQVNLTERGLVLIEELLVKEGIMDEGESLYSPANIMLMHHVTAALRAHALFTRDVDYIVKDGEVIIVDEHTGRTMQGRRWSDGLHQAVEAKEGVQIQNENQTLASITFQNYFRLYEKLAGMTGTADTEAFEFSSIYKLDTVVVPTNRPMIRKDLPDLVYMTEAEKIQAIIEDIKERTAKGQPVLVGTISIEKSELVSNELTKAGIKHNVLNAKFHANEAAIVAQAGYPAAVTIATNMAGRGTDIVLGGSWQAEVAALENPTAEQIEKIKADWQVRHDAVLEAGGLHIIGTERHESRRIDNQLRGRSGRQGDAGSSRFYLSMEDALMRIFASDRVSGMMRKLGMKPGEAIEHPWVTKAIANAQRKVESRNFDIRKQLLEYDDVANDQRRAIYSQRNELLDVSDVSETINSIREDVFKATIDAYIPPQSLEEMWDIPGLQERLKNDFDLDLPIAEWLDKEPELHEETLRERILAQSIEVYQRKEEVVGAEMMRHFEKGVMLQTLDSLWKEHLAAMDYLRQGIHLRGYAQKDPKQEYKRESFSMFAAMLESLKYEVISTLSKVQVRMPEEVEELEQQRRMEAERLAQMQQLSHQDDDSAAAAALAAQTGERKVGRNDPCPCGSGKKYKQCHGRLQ
Chain of Sialic acid-binding Ig-like lectin 9 (Homo sapiens) (Q9Y336 whole entry): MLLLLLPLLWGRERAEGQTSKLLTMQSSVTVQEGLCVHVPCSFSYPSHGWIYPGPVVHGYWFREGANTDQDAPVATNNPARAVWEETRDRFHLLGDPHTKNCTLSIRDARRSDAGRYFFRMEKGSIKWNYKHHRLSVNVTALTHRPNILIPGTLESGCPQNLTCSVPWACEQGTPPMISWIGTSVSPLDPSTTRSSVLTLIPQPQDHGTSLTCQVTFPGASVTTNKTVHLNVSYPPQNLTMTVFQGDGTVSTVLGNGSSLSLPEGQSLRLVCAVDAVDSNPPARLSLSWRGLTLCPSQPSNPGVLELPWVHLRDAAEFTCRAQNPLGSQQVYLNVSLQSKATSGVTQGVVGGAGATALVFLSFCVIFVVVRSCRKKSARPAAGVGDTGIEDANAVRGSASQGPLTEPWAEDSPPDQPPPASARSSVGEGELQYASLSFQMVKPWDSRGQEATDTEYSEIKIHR
Chain of Chromo domain-containing protein 1 (Saccharomyces cerevisiae (strain ATCC 204508 / S288c) (Baker's yeast)) (P32657 whole entry, the tested form may be a part): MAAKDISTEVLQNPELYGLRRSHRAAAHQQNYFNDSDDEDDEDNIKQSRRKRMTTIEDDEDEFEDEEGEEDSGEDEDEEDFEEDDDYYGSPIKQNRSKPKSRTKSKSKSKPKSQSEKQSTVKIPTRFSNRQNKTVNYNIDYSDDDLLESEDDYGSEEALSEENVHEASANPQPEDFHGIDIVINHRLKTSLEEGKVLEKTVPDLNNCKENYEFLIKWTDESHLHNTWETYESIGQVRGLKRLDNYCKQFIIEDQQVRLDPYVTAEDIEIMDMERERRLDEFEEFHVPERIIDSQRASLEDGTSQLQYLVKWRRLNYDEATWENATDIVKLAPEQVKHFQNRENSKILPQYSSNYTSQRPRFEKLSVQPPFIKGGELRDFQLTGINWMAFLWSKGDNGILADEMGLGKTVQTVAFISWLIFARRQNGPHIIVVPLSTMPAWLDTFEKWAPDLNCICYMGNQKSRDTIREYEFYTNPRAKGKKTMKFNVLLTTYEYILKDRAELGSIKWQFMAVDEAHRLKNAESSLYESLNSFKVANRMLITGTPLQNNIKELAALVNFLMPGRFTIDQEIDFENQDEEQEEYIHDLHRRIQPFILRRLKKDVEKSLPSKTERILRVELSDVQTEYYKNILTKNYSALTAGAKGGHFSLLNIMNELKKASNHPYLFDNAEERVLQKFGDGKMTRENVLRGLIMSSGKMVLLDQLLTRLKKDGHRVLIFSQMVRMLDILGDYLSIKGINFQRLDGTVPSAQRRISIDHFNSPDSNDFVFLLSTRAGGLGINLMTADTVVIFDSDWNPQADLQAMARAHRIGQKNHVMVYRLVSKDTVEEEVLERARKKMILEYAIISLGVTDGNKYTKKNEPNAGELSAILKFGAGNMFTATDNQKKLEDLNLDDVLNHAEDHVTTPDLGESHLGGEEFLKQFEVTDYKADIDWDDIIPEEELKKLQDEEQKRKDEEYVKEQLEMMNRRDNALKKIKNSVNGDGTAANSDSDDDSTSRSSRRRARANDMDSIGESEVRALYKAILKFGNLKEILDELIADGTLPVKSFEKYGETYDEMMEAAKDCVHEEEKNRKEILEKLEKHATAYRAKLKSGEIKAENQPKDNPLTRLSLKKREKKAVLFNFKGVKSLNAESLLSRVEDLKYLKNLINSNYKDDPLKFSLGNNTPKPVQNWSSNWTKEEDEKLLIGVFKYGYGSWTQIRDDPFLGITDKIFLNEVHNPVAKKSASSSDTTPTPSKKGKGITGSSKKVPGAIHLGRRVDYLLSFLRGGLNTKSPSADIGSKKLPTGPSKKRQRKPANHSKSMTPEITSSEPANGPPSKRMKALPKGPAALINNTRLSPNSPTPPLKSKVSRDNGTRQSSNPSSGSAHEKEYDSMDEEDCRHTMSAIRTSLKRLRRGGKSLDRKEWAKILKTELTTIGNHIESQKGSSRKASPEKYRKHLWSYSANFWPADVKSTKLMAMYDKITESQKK

With `COCC1c2nnn(CC3CC3)c2CCN1C(=O)c1ccnnc1` (stereo unspecified), the Percent Effect in [1] is -5.05%; in assay [2] it was 21.6%; in assay [3], -7.32%; in assay [4], 32.8%; in assay [5], 3.81%; in assay [6], 3.23%. Moreover, the Percent Effect was 3.86% in assay [7]; -2.31% in assay [8]; 6.45% in assay [9]; 13.6% in assay [10]; -10.1% in assay [11].
As for `CCN1CCN(CC(O)c2ccc(F)cc2)CC1` (stereo unspecified), the Percent Effect in assay [1] is -4.5%; in assay [2] it was 2.7%; in assay [3] it was -2.92%; in assay [4], 3.74%; in [5], -2.92%; in [6], -0.401%. The Percent Effect is 3.96% in assay [7]; 3.68% in [8]; 5.42% in [9]; 13.6% in [10]; -6.3% in assay [11].
Consider `Cc1cccc(OCCC(=O)N2CCCN(C(N)=O)CC2)c1C`, for which the Percent Effect was -5.63% in assay [1]; -63.3% in assay [2]; -5.53% in assay [3]; -0.36% in [4]; -9.54% in [5]; 3.8% in assay [6]. The Percent Effect in [7] was 3.85%; in [8] it was 27.5%; in assay [9], -3.45%; in assay [10], -8.86%; in assay [11], -6.9%.
In the case of `Cc1nnc(N2CCC(CNC(=O)OC(C)(C)C)CC2)c(C#N)c1C`, the Percent Effect was -4.74% in [1]; 7.79% in [2]; -1.74% in [3]; -8.54% in [4]; 1.47% in assay [5]; -0.21% in assay [6]. Moreover, the Percent Effect in [7] is 7.2%; in assay [8], 26.6%; in [9] it was 2.86%; in assay [10], 11.8%; in assay [11], -16.5%.
For the compound `Cc1ccc(C2C3=C(COC3=O)Nc3[nH]nc(C)c32)cc1C` (stereo unspecified), the Percent Effect in assay [1] is -2.97%; in assay [2] it was 9.33%; in [3] it was 12.5%; in assay [4], -3.88%; in [5] it was -4.71%; in assay [6] it was -4.75%. Besides, the Percent Effect is 10.7% in [7]; 30.1% in [8]; -22.2% in [9]; -23.1% in assay [10]; -11.7% in [11].
As for `COc1cc(C(=O)NS(=O)(=O)c2cccc(C#N)c2)cc(Cl)c1OC`, the Percent Effect in assay [1] was -2.08%; in assay [2], -5.41%; in assay [3] it was 2.84%; in assay [4] it was 4.53%; in [5], 3.44%; in assay [6], 3.51%. Further, the Percent Effect is 1.79% in [7]; -7.05% in assay [8]; -6.93% in [9]; -1.22% in [10]; 6.51% in [11].
Consider `Cc1ccc(-c2noc(CN3CCOC(Cn4cncn4)C3)n2)cc1` (stereo unspecified), for which the Percent Effect is -4.95% in assay [1]; -5.41% in assay [2]; 0.576% in assay [3]; 2.63% in assay [4]; 2.14% in [5]; -2.03% in assay [6]. For the same compound, the Percent Effect in [7] was -1.79%; in assay [8], 8.27%; in assay [9], 2.97%; in [10] it was -1.22%; in assay [11] it was 5.54%.
With `CC(C)c1nc(C2CCCN2Cc2ccccc2C#N)no1` (stereo unspecified), the Percent Effect in assay [1] is -1.53%; in assay [2], -13%; in [3], -3.89%; in assay [4] it was 11.4%; in assay [5], 5.24%; in [6], 1.07%. In addition, the Percent Effect in assay [7] is -4.22%; in assay [8] it was 5.77%; in [9] it was 5.83%; in assay [10], 12.2%; in [11] it was 73.9%.
Regarding `COc1ccc(CCN2CCCC(Cn3nc(C)nc3C)C2)cc1` (stereo unspecified), the Percent Effect in assay [1] is -1.76%; in [2], -11.4%; in assay [3], -0.842%; in assay [4], 1.01%; in assay [5] it was 2.77%; in [6] it was -2.8%. Also, the Percent Effect is 8.58% in assay [7]; -4.76% in assay [8]; 8.33% in assay [9]; 10.1% in [10]; -19.5% in [11].
Take `Cc1nc(CC(=O)N2CCCCC2c2ccn3ccnc3n2)cs1` (stereo unspecified): the Percent Effect in assay [1] was -1.88%; in assay [2] it was -4.05%; in assay [3] it was 11.6%; in [4], 4.95%; in assay [5] it was -1.78%; in [6], -3.02%. Further, the Percent Effect was 12.6% in assay [7]; 7.12% in assay [8]; -1.07% in assay [9]; 1.3% in assay [10]; -15.1% in [11].
Consider `CC(C)CCn1[nH]c(CNc2ccccc2)nc1=O`, for which the Percent Effect was -2.4% in assay [1]; 2.63% in assay [2]; 4.53% in [3]; 4.24% in [4]; -9.06% in assay [5]; 2.37% in [6]. Also, the Percent Effect in assay [7] was 16.2%; in [8] it was 2.77%; in [9] it was 2.13%; in assay [10], 2.6%; in [11], 4.81%.
